# In PubChem BioAssay:
# Several values for one entry are separate records, joined by “and”; a condition that tells them apart may be missing. Equal entries are not always repeated. For some assays here: Potency and affinity values are given separately. Activity calls are given as the source filed them.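 Rule for the calls, unless noted: active = compounds whose cell count with miR-34 switched on is under 0.7 times the count with it off; inactive = the rest.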
# What was measured:
# [1] = biological target: 6-phosphogluconate dehydrogenase, decarboxylating (Homo sapiens) (UniProt P52209); assay: 6PGD enzyme inhibitors, primary screen, biochemical, human, recombinant enzyme, NADPH absorbance (AID 1159550;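 active = at least 20% inhibition of 6-phosphogluconate dehydrogenase activity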); details: recombinant 6PGD, NADPH absorbance 341 nm; at 10 µM; stronger effect = higher value
# 6-phosphogluconate dehydrogenase, decarboxylating (Homo sapiens), sequence (P52209 whole entry, looked up): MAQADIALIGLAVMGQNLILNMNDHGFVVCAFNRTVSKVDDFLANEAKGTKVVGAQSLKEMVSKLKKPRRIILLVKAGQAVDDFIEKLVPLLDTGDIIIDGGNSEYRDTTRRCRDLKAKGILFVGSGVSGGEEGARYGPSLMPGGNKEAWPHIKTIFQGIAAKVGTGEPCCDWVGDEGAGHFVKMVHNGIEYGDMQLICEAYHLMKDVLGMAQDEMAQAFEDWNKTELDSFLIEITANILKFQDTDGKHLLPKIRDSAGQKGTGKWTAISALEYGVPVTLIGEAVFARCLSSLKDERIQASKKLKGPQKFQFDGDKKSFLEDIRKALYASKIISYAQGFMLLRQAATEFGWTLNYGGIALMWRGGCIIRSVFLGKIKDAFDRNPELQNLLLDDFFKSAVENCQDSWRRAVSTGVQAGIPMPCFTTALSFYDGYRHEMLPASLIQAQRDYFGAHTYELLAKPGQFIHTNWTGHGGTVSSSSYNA
# [2] = differential killing of epithelial or mesenchymal cells, primary screen, imaging, PC-3E GFP, TEM4-18 mCherry, co-culture (AID 1345086;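 active = compounds killing one labelled cell type while sparing the other, by normalised counts and ratio limits, not self-fluorescent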;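 for all read-outs here: cells exposed to compound for 72 h before imaging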;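 for red/green cell ratio (normalised): normalised mesenchymal count divided by normalised epithelial count so high means epithelial killing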); details: imaging cell counts, at 1 µM; for red/green cell ratio (normalised): actives lie on both sides, counts scaled to control wells, 1 = unselective
# [3] = sensitizers of A549 cells to miR-34 induction, primary screen, imaging, A549 dox-inducible miR-34, nuclei and caspase counts (AID 1347080); details: A549 miR-34 inducible, Hoechst nuclei count, 48 h
# [4] = survival rescue of mitochondrial mutant cells in low glucose, primary screen, MELAS cybrids, Rieske KO mouse fibroblasts, CellTiter-Glo (AID 1508586;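 active = mean z-score across replicates of 1.96 or higher in either the MELAS or the Rieske mutant cell line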;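 note: z relative to plate mean and SD of compound and empty wells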)
# [5] = biological target: Mitogen-activated protein kinase 7 (Homo sapiens) (UniProt Q13164); assay: ERK5 transactivation activators in reporter cells, primary screen, cell-based, HTS (AID 1508626;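 active = luciferase signal above three times the same-plate solvent-only control wells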;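 note: luciferase driven by Gal4-ERK5 fusion binding five Gal4 sites before minimal TATA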); details: HeLa Gal4-ERK5 transactivation, 18 h, at 5 µM, stronger effect = higher value
# Mitogen-activated protein kinase 7 (Homo sapiens), sequence (Q13164 whole entry, looked up, the tested form may be a part): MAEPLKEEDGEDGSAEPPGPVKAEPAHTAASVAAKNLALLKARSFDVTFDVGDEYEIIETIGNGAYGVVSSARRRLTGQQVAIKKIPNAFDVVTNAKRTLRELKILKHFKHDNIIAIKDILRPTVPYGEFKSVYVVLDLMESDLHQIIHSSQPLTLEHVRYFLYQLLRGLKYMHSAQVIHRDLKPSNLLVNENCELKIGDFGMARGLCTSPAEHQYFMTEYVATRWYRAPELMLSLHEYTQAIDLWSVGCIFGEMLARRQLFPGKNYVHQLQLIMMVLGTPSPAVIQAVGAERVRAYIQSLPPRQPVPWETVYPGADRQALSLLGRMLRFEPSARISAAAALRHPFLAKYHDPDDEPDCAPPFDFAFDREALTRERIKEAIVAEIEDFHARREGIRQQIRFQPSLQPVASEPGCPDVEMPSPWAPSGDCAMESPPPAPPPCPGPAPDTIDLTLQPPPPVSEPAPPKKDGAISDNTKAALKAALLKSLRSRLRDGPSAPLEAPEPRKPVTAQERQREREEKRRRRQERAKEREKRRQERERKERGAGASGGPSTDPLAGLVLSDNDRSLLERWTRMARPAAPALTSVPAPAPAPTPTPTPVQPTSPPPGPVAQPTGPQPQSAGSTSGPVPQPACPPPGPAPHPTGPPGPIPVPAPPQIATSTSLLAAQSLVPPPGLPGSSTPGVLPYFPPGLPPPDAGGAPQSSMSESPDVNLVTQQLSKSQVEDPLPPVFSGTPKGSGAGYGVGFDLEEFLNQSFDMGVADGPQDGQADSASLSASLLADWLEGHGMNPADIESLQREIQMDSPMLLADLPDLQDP
# [6] = polyglutamine-triggered caspase-3 activation inhibitors, cell-based (AID 1583); details: polyglutamine-induced caspase-3 activation, cell assay; stronger effect = higher value;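 tested at 10 µM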
# [7] = suppressors of polyQ aggregation in yeast, 75Q-TubU reporter (AID 1593); details: Yeast 75Q polyglutamine aggregation reporter
# [8] = rescue of polyQ-huntingtin neuronal dysfunction in worms, whole organism, C. elegans mechanosensory neurons, N-terminal huntingtin (AID 1599); details: touch response, stronger effect = higher value
# [9] = inhibitors of mitochondrial cytochrome c release, biochemical, purified mitochondria (AID 1603); details: stronger effect = lower value;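 note: mouse liver mitochondria challenged with calcium chloride; signal normalized to the plate average as 100%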
# [10] = inhibitors of polyQ protein aggregation (AID 1604); details: polyglutamine-induced protein aggregation inhibition assay; stronger effect = higher value; tested at 2.5 µM
# [11] = enhancers of glutamate uptake in motor neurons, MN-1 cell line (AID 1612); details: MN-1 motor neuron cells, stronger effect = higher value;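 note: tested at 1 µM final; 0% = mean of DMSO vehicle wells on each plate; positive means more glutamate uptake than control and negative means less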
# [12] = reducers of polyQ inclusions in PC12 cells, cell-based, NGF-treated PC12, GFPQ80 (AID 1614); details: PC12 NGF-treated GFP-polyQ80 inclusion reduction;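 note: lower means fewer inclusions and 0 means no inclusions at all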
# [13] = suppressors of polyglutamine aggregation in yeast, 75Q-TubH (AID 1616); details: S. cerevisiae 75Q-TubH polyglutamine aggregation suppression; stronger effect = higher value
# [14] = circadian clock period modulators, cell-based, LOPAC library, luminescence reporter (AID 2774; call rule not given here;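 note: values are relative to mean of DMSO wells on each plate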); details: circadian reporter cells, at 7 µM, actives lie on both sides
# [15] = hESC survival regulators, cell-based (AID 493140; call rule not given here;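 note: cells exposed to compounds for four days before counting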); details: human embryonic stem cell survival screen; stronger effect = higher value
# [16] = phospholipid biosynthesis inhibitors in animal cells, primary screen, cell-based, LOPAC library, screen 4 (AID 1347384; call rule not given here); details: phospholipid biosynthesis inhibition screen, at 10 µM
# [17] = viability rescue of complex I mutant cybrids, primary screen, cell-based, galactose medium, ATP luminescence (AID 1645843;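 active = z-score of at least 1.8 in each of two replicates, scored against plate mean and spread of sample wells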;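 note: positive z means more ATP and so rescue of galactose-driven cybrid death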); details: complex I mutant cybrid cells, 72 h, stronger effect = higher value
# [18] = liver-stage malaria parasite growth inhibition, primary screen, cell-based, HepG2, luciferase luminescence, HepG2 viability (AID 624349; in the data active = parasite load remaining mostly below about 12%, no sharp cut-off; inactive = mostly above about 10%;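 note: 100% = mean of DMSO negative control wells on the same plate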); details: P. berghei liver stage in HepG2, luciferase luminescence, concentration not given here; parasite load remaining: stronger effect = lower value; viability: measured here: HepG2 viability without parasites
# [19] = biological target: NAD(+) hydrolase SARM1 (Homo sapiens) (UniProt Q6SZW1); assay: SARM1 TIR NADase inhibitors, cell lysate, NAD-Glo luminescence (AID 1508614;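 active = compound whose remaining NAD level is above about 45 nM, limit read from the data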;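 note: higher remaining NAD means stronger inhibition of SARM1 NADase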); details: SAM-TIR HEK293T lysate NADase, at 1 µM, stronger effect = higher value
# NAD(+) hydrolase SARM1 (Homo sapiens), sequence (Q6SZW1 whole entry, looked up): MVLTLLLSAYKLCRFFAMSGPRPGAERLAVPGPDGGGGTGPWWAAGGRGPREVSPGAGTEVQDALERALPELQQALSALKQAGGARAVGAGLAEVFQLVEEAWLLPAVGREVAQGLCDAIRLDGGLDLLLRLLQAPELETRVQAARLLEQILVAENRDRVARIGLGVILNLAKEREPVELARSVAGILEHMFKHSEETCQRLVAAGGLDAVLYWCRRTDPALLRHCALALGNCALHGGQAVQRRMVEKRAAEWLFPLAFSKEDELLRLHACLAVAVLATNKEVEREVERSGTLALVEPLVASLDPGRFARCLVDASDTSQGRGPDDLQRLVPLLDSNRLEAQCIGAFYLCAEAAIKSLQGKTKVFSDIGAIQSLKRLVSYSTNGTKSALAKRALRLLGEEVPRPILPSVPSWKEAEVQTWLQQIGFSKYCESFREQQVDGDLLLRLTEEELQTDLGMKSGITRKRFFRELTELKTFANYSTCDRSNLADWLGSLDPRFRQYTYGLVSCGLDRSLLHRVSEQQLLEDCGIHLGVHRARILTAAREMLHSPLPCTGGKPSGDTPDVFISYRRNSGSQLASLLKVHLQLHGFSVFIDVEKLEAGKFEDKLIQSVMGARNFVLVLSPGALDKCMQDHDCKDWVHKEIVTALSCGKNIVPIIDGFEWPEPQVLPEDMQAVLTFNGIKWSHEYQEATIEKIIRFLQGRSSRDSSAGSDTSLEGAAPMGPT
# [20] = measured here: epithelial PC-3E GFP cell survival
# [21] = measured here: mesenchymal TEM4-18 mCherry cell survival
# [22] = stronger effect = lower value, cell number ratio, induced over uninduced
# [23] = measured here: relative caspase fold change +Dox/-Dox
# [24] = measured here: total cells with miR-34 induction, stronger effect = lower value
# [25] = measured here: total cells without miR-34 induction
# [26] = MELAS cybrid survival, CellTiter-Glo 48 h, stronger effect = higher value
# [27] = Rieske KO mouse fibroblast survival, CellTiter-Glo 72 h
smiles,measurement,setting,value
OCC(O)C(O)C(O)CO (configuration not stated),inhibition,[1],-9.83% (inactive)
same,red/green cell ratio (normalised),[2],1.02 (inactive) and 0.91 (inactive)
same,normalised cell number,[2]; [20],0.96 and 1.18
same,normalised cell number,[2]; [21],0.97 and 1.07
same,fold change,[3]; [22],0.884 (inactive)
same,fold change,[3]; [23],0.816
same,cell count,[3]; [24],9100
same,cell count,[3]; [25],10300
same,z-score,[4]; [26],-0.33 (inactive)
same,z-score,[4]; [27],0.446
same,luciferase signal,[5],36 AU (inactive)
CN1C2CCC1CC(OC(=O)C(CO)c1ccccc1)C2 (configuration not stated),inhibition,[6],-7.62%
same,score,[7],1.48
same,rescue above control,[8],-4.85
same,cytochrome c release ratio,[9],1.14
same,inhibition of aggregation,[10],83.1%
same,glutamate uptake change,[11],7.04%
same,inclusion score,[12],2
same,aggregation suppression score,[13],1.57
same,period change,[14],0.005 hour (inactive) and 0.075 hour (inactive)
same,survival,[15],7.25 (inactive)
same,inhibition,[1],-2.64% (inactive)
same,red/green cell ratio (normalised),[2],1.05 (inactive)
same,normalised cell number,[2]; [20],0.95
same,normalised cell number,[2]; [21],1
same,outcome,[16],inactive
same,z-score,[4]; [26],-0.14 (inactive)
same,z-score,[4]; [27],-0.261
same,z-score,[17],0.025 (inactive) and 0.13 (inactive)
O=c1c(O)c(-c2ccc(O)c(O)c2)oc2cc(O)ccc12,inhibition,[1],-3.55% (inactive)
same,red/green cell ratio (normalised),[2],1.02 (inactive)
same,normalised cell number,[2]; [20],1.04
same,normalised cell number,[2]; [21],1.06
same,fold change,[3]; [22],0.705 (inactive) and 0.857 (inactive)
same,fold change,[3]; [23],0.235 and 0.741
same,cell count,[3]; [24],4440 and 7100
same,cell count,[3]; [25],6300 and 8290
same,z-score,[4]; [26],-0.19 (inactive) and -0.5 (inactive)
same,z-score,[4]; [27],-0.897 and -0.252
same,luciferase signal,[5],56 AU (inactive)
same,z-score,[17],0.17 (inactive)
C[N+](C)(C)CCO,inhibition,[6],2.29%
same,score,[7],1.21
same,rescue above control,[8],0.45
same,cytochrome c release ratio,[9],1.11
same,inhibition of aggregation,[10],51.5%
same,glutamate uptake change,[11],11.9%
same,inclusion score,[12],2
same,aggregation suppression score,[13],1.39
same,period change,[14],-0.015 h (inactive)
same,parasite load remaining,[18],151% (inactive) and 49.7% (inactive)
same,viability,[18],89.2% and 117%
same,inhibition,[1],2.82% (inactive)
same,red/green cell ratio (normalised),[2],1.11 (inactive)
same,normalised cell number,[2]; [20],1.16
same,normalised cell number,[2]; [21],1.3
same,fold change,[3]; [22],1.01 (inactive) and 0.882 (inactive) and 0.829 (inactive)
same,fold change,[3]; [23],2.28 and 1.39 and 4.39
same,cell count,[3]; [24],9630 and 8510 and 11000
same,cell count,[3]; [25],9520 and 9640 and 13300
same,outcome,[16],inactive
same,z-score,[4]; [26],-0.228 (inactive)
same,z-score,[4]; [27],-0.171
same,remaining NAD,[19],10 nM (inactive)
same,luciferase signal,[5],200 AU (inactive)
same,z-score,[17],0.51 (inactive)
COc1ccc(C(C)=O)c(O)c1,inhibition,[1],10.4% (inactive)
same,red/green cell ratio (normalised),[2],0.98 (inactive)
same,normalised cell number,[2]; [20],0.95
same,normalised cell number,[2]; [21],0.94
same,fold change,[3]; [22],0.902 (inactive)
same,fold change,[3]; [23],0.777
same,cell count,[3]; [24],9270
same,cell count,[3]; [25],10300
same,z-score,[4]; [26],-0.383 (inactive)
same,z-score,[4]; [27],0.53
same,luciferase signal,[5],24 AU (inactive)
